# Laboratory results from PubChem BioAssay.
# Inconclusive results are not listed. For some of these results: Potency and affinity values are given separately. Active and inactive are the calls of the source.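 Rule for the calls, unless noted: active = compound raises insulin release from rat beta cells at 5 mM glucose, no numeric limit stated; inactive = the rest.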
# Legend:
# [1] = stimulators of insulin release from INS-1E, primary screen, cell-based, 5 mM glucose, NPC library (AID 1117329); settings: rat INS-1E insulin secretion, at 10 µM, stronger effect = higher value
# [2] = growth inhibition of GSK3B-pretreated HCT116 cells – cell-based, CellTiter-Glo, 0.2 to 20 µM (AID 1117336;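 active = compounds lowering colon cancer cell viability after pretreatment blocking the GSK3B kinase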); settings: HCT116 viability after GSK3B inhibitor, at 20 µM, stronger effect = higher value
# [3] = inhibition of endothelial tube formation, primary screen, imaging, VEGF stimulated, CD31 staining, tube area, NPC library (AID 1117340;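 active = compound that reduces growth-factor-driven endothelial tube area in a mixed cell culture, no cutoff stated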); settings: VEGF-stimulated ADSC/ECFC co-culture, at 10 µM, stronger effect = higher value
# [4] = GLP1 release stimulators, primary, NCI-H716, NPC library (AID 1117341;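 active = compound raises GLP1 secretion from the human gut endocrine cells, with no numeric limit stated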); settings: NCI-H716 cells, at 10 µM, stronger effect = higher value
# [5] = HCT116 colon cancer cell growth inhibition, primary screen, CellTiter-Glo luminescence, NPC library (AID 1117342;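 active = compounds that lower survival of HCT116 colon cancer cells in the luminescence readout, no numeric limit stated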); settings: at 20 µM (top of the series)
# [6] = reduced SW480 viability measured with CellTiter-Glo, NPC library, primary (AID 1117343;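 active = compounds that lower viability of the colon cancer cells in the luminescence readout, with no numeric limit stated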); settings: CellTiter-Glo luminescence; at 20 µM (top of the series)
# [7] = NPC library primary testing for decreased DLD-1 cell viability via CellTiter-Glo (AID 1117346;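 active = compounds that lower survival of DLD-1 colon cancer cells in the luminescence readout, no cutoff given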); settings: DLD-1 viability, CellTiter-Glo luminescence; at 20 µM (top of the series)
# [8] = molecular target: 6-phosphogluconate dehydrogenase, decarboxylating (Homo sapiens) (UniProt P52209); assay: inhibition of human phosphogluconate dehydrogenase – biochemical, recombinant enzyme, NADPH absorbance, primary screen (AID 1159550;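 active = at least 20% inhibition of 6-phosphogluconate dehydrogenase activity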); settings: recombinant 6PGD, NADPH absorbance 341 nm; at 10 µM; stronger effect = higher value
# 6-phosphogluconate dehydrogenase, decarboxylating (Homo sapiens), sequence (P52209 whole entry, looked up): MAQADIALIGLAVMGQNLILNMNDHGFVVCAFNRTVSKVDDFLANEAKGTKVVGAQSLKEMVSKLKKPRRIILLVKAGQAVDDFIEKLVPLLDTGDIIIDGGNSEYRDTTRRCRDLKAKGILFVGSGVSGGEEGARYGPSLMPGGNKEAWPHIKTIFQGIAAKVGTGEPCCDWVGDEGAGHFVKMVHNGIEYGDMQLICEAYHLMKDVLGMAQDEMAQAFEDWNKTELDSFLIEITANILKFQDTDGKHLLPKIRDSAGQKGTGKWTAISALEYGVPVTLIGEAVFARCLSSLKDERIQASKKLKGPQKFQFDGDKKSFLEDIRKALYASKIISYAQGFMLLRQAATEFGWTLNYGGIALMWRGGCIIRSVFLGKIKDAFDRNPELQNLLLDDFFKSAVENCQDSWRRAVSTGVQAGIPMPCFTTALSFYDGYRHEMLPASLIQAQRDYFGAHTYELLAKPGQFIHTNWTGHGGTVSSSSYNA
# [9] = viability loss in pontine glioma line – cell-based, SU-DIPG-XVII, MIPE5.0, CellTiter-Glo, qHTS, dose response (AID 1347060; cut-off not given, nearly all actives have AC50 up to about 26 µM); settings: CellTiter-Glo ATP luminescence
# [10] = viability loss in pontine glioma line – cell-based, SU-DIPG-XIII, MIPE4.0, CellTiter-Glo, qHTS, dose response (AID 1347061; cut-off not given, nearly all actives have AC50 up to about 37 µM;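 note: cells exposed to compound for 48 hours before readout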); settings: CellTiter-Glo ATP luminescence
# [11] = viability loss in pontine glioma line – cell-based, JHH-DIPG-1, MIPE4.0, CellTiter-Glo, qHTS, dose response (AID 1347062; cut-off not given, nearly all actives have AC50 up to about 27 µM); settings: JHH-DIPG-1 viability, CellTiter-Glo ATP luminescence
# [12] = viability loss in pontine glioma line – cell-based, SU-DIPG-IV, MIPE4.0, CellTiter-Glo, qHTS, dose response (AID 1347063; cut-off not given, nearly all actives have AC50 up to about 30 µM;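 note: compound exposure lasted 48 hours before the viability readout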); settings: CellTiter-Glo ATP luminescence
# [13] = viability loss in pontine glioma line – cell-based, SU-DIPG-XIII, MIPE5.0, CellTiter-Glo, qHTS, dose response (AID 1347064; cut-off not given, nearly all actives have AC50 up to about 23 µM); settings: CellTiter-Glo ATP luminescence
# [14] = system: Aerobactin synthetase IucA (Klebsiella pneumoniae); assay: inhibition of K. pneumoniae IucA enzyme – biochemical, Tocris library, absorbance (AID 1345561; call rule not given here;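 note: 100% = enzyme without compound and 0% = no enzyme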); settings: purified IucA enzyme assay, absorbance (OD) read-out; stronger effect = lower value;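 tested at 8 µM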
# [15] = molecular target: Calcium-dependent protein kinase 1 (Plasmodium falciparum (isolate 3D7)) (UniProt P62344); assay: PfCDPK1 kinase inhibitors, biochemical, TCAMS library (AID 1159585; cut-off not given, nearly all actives have IC50 up to about 0.98 µM;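 note: inhibitors leave more ATP so luminescence rises with inhibition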); settings: recombinant PfCDPK1, Kinase-Glo ATP depletion luminescence
# Calcium-dependent protein kinase 1 (Plasmodium falciparum (isolate 3D7)), sequence (P62344 whole entry, looked up): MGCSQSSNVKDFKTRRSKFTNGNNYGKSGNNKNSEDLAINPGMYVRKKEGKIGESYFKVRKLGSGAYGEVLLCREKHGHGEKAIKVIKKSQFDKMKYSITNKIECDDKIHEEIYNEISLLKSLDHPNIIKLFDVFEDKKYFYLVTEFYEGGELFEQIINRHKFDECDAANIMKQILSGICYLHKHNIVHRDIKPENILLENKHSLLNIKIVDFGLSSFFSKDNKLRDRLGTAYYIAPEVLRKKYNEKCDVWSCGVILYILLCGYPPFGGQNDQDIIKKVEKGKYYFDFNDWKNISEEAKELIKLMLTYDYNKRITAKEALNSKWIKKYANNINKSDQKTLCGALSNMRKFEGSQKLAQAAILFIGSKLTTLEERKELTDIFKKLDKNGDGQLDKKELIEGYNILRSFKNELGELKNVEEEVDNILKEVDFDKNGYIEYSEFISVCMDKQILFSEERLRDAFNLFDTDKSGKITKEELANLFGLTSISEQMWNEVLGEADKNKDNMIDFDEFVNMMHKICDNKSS
# [16] = molecular target: Plasmodium falciparum protein kinase 6 (PK6, PF3D7_1337100) (UniProt Q8IDW1); assay: PfPK6 kinase inhibitors, biochemical, TCAMS library (AID 1159586; call rule not given here); settings: recombinant PfPK6, Kinase-Glo ATP depletion luminescence
# Plasmodium falciparum protein kinase 6 (PK6, PF3D7_1337100), sequence (Q8IDW1 1-305): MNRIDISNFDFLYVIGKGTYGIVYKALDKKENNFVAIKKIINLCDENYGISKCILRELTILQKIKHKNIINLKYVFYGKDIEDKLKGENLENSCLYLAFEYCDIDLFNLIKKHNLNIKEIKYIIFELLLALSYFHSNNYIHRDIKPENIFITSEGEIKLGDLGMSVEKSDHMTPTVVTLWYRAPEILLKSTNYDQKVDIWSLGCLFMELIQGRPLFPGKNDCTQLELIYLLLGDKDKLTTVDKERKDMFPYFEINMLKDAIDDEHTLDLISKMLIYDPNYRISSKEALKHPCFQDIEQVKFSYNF
# [17] = molecular target: Protein kinase 7 (PK7), Plasmodium falciparum 3D7 (PF3D7_0213400) (UniProt Q7YTF7); assay: inhibition of Plasmodium PK7 catalytic activity – biochemical, TCAMS antimalarial set, Kinase-Glo luminescence (AID 1159587; call rule not given here); settings: recombinant PfPK7, Kinase-Glo ATP depletion luminescence
# Protein kinase 7 (PK7), Plasmodium falciparum 3D7 (PF3D7_0213400), sequence (Q7YTF7 1-343): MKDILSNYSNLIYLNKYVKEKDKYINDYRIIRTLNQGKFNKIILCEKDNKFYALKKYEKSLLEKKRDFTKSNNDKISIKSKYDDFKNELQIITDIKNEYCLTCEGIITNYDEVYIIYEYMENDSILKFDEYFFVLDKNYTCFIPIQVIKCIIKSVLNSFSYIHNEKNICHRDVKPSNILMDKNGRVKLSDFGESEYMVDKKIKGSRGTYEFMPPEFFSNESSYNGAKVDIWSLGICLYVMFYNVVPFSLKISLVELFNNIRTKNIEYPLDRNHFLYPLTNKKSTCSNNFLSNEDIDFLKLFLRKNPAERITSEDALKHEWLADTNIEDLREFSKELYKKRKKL
# [18] = molecular target: Calcium-dependent protein kinase 4 (Plasmodium falciparum (isolate 3D7)) (UniProt Q8IBS5); assay: PfCDPK4 kinase inhibitors, biochemical, TCAMS library (AID 1159588; cut-off not given, nearly all actives have IC50 up to about 0.91 µM); settings: recombinant PfCDPK4, Kinase-Glo ATP depletion luminescence
# Calcium-dependent protein kinase 4 (Plasmodium falciparum (isolate 3D7)), sequence (Q8IBS5 whole entry, looked up): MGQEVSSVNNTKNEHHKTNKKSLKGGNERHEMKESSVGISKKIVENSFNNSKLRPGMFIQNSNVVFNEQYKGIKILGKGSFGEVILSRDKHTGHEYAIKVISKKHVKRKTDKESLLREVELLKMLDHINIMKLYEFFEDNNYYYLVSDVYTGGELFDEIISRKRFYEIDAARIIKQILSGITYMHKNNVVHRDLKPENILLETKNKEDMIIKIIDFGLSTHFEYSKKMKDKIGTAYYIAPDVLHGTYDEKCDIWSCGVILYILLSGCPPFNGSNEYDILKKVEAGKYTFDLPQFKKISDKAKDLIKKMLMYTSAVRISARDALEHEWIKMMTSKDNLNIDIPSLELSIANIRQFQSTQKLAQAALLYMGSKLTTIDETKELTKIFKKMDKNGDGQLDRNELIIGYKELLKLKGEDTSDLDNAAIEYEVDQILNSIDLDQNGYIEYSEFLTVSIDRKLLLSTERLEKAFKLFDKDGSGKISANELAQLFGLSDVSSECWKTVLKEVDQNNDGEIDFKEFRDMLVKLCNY
# [19] = modulation of C. elegans fzo-1 (AID 1259413; call rule not given here;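 note: fzo-1 mutant C. elegans worms in liquid wells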); settings: C. elegans fzo-1 modulator screen, mean read-out; stronger effect = higher value
# [20] = EMT-state selective cytotoxicity in co-culture – imaging, PC-3E GFP, TEM4-18 mCherry, primary screen (AID 1345086;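 active = compounds killing one labelled cell type while sparing the other, by normalised counts and ratio limits, not self-fluorescent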;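 for all read-outs here: cells exposed to compound for 72 h before imaging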;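 for red/green cell ratio (normalised): normalised mesenchymal count divided by normalised epithelial count so high means epithelial killing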); settings: PC-3E GFP / TEM4-18 mCherry co-culture, imaging cell counts, at 1 µM; for red/green cell ratio (normalised): actives lie on both sides, counts scaled to control wells, 1 = unselective
# [21] = measured here: epithelial PC-3E GFP cell survival
# [22] = measured here: mesenchymal TEM4-18 mCherry cell survival
compound,measurement,setting,value
CNC[C@H](O)c1ccc(O)c(O)c1,insulin secretion stimulation,[1],-2.3% (inactive)
same,viability decrease,[2],31.1% (inactive)
same,tube area decrease,[3],-5.3% (inactive)
same,GLP1 secretion stimulation,[4],2.1% (inactive)
same,inhibition of viability,[5],-7.2% (inactive)
same,viability decrease (inhibition),[6],64.8% (active)
same,viability decrease (inhibition),[7],23.9% (inactive)
same,inhibition,[8],-1.63% (inactive)
same,outcome,[9],inactive
same,outcome,[10],inactive
same,outcome,[11],inactive
same,outcome,[12],inactive
same,outcome,[13],inactive
Nc1ccc(S(N)(=O)=O)cc1,insulin secretion stimulation,[1],-1.2% (inactive)
same,viability decrease,[2],3.9% (inactive)
same,tube area decrease,[3],-8.1% (inactive)
same,GLP1 secretion stimulation,[4],2.3% (inactive)
same,inhibition of viability,[5],-0.4% (inactive)
same,viability decrease (inhibition),[6],6.8% (inactive)
same,viability decrease (inhibition),[7],25.1% (inactive)
same,inhibition,[8],7.71% (inactive)
same,outcome,[9],inactive
same,outcome,[10],inactive
same,outcome,[11],inactive
same,outcome,[12],inactive
same,outcome,[13],inactive
C[C@@](Cc1ccc(O)c(O)c1)(NN)C(=O)O,insulin secretion stimulation,[1],0.3% (inactive)
same,viability decrease,[2],48.3% (inactive)
same,tube area decrease,[3],-3.9% (inactive)
same,GLP1 secretion stimulation,[4],-1.3% (inactive)
same,inhibition of viability,[5],27.4% (inactive)
same,viability decrease (inhibition),[6],88.8% (active)
same,viability decrease (inhibition),[7],11.7% (inactive)
same,inhibition,[8],-4.83% (inactive)
same,remaining activity,[14],93.6% (inactive)
CCN(CC)Cc1cc(Nc2ccnc3cc(Cl)ccc23)ccc1O,insulin secretion stimulation,[1],9.6% (inactive)
same,viability decrease,[2],82% (active)
same,tube area decrease,[3],39.9% (inactive)
same,GLP1 secretion stimulation,[4],-1.3% (inactive)
same,inhibition of viability,[5],83.2% (active)
same,viability decrease (inhibition),[6],87.3% (active)
same,viability decrease (inhibition),[7],44.8% (inactive)
same,outcome,[15],inactive
same,outcome,[16],inactive
same,outcome,[17],inactive
same,outcome,[18],inactive
Cc1nc(N)nc(N)c1-c1ccc(Cl)c(Cl)c1,insulin secretion stimulation,[1],1.95% (inactive)
same,viability decrease,[2],101% (active)
same,tube area decrease,[3],-11.8% (inactive)
same,GLP1 secretion stimulation,[4],2.8% (inactive)
same,inhibition of viability,[5],95.5% (active)
same,viability decrease (inhibition),[6],131% (active)
same,viability decrease (inhibition),[7],68.5% (active)
same,outcome,[15],inactive
same,outcome,[16],inactive
same,outcome,[17],inactive
same,outcome,[18],inactive
C[C@]12CC[C@@H]3c4ccc(O)cc4CC[C@H]3[C@@H]1C[C@@H](O)[C@@H]2O,insulin secretion stimulation,[1],2% (inactive)
same,viability decrease,[2],11.1% (inactive)
same,tube area decrease,[3],-3.9% (inactive)
same,GLP1 secretion stimulation,[4],12.5% (inactive)
same,inhibition of viability,[5],4.67% (inactive)
same,viability decrease (inhibition),[6],25.1% (inactive)
same,viability decrease (inhibition),[7],-13.7% (inactive)
same,inhibition,[8],-14.5% (inactive)
same,outcome,[13],inactive
Nc1nc2c(ncn2CCC(CO)CO)c(=O)[nH]1,insulin secretion stimulation,[1],-2.4% (inactive)
same,viability decrease,[2],0.03% (inactive)
same,tube area decrease,[3],11.3% (inactive)
same,GLP1 secretion stimulation,[4],1.1% (inactive)
same,inhibition of viability,[5],6.65% (inactive)
same,viability decrease (inhibition),[6],47.6% (inactive)
same,viability decrease (inhibition),[7],-0.57% (inactive)
same,mean signal,[19],282 (inactive)
same,red/green cell ratio (normalised),[20],1 (inactive)
same,normalised cell number,[20]; [21],0.96
same,normalised cell number,[20]; [22],0.96
CCCc1c(OCCCCc2nn[nH]n2)ccc(C(C)=O)c1O,insulin secretion stimulation,[1],-0.7% (inactive)
same,viability decrease,[2],49.9% (inactive)
same,tube area decrease,[3],15.6% (inactive)
same,GLP1 secretion stimulation,[4],6.3% (inactive)
same,inhibition of viability,[5],54.3% (active)
same,viability decrease (inhibition),[6],29.7% (inactive)
same,viability decrease (inhibition),[7],27.7% (inactive)
same,mean signal,[19],231 (inactive)
CN1CCCCC1CCN1c2ccccc2Sc2ccc(S(C)=O)cc21 (centres undefined),insulin secretion stimulation,[1],15.2% (inactive)
same,viability decrease,[2],51% (active)
same,tube area decrease,[3],16.9% (inactive)
same,GLP1 secretion stimulation,[4],12.7% (inactive)
same,inhibition of viability,[5],36.7% (active)
same,viability decrease (inhibition),[6],31.7% (inactive)
same,viability decrease (inhibition),[7],9.3% (inactive)
same,mean signal,[19],243 (inactive)
same,red/green cell ratio (normalised),[20],1.05 (inactive)
same,normalised cell number,[20]; [21],1.11
same,normalised cell number,[20]; [22],1.16
OCc1cccnc1,insulin secretion stimulation,[1],-1.9% (inactive)
same,viability decrease,[2],-11.1% (inactive)
same,tube area decrease,[3],-10% (inactive)
same,GLP1 secretion stimulation,[4],1.4% (inactive)
same,inhibition of viability,[5],-9.5% (inactive)
same,viability decrease (inhibition),[6],-6.5% (inactive)
same,viability decrease (inhibition),[7],7.3% (inactive)
same,mean signal,[19],224 (inactive)
NCC1CCC(C(=O)Oc2ccc(CCC(=O)O)cc2)CC1 (centres undefined),insulin secretion stimulation,[1],-2.1% (active)
same,viability decrease,[2],1.9% (inactive)
same,tube area decrease,[3],4.4% (inactive)
same,GLP1 secretion stimulation,[4],1.4% (inactive)
same,inhibition of viability,[5],-7.95% (inactive)
same,viability decrease (inhibition),[6],17.7% (inactive)
same,viability decrease (inhibition),[7],3.17% (inactive)
same,mean signal,[19],243 (inactive)
CCN(CC)CCNC(=O)c1cc(Cl)c(N)cc1OC,insulin secretion stimulation,[1],3.1% (inactive)
same,viability decrease,[2],-11.3% (inactive)
same,tube area decrease,[3],12.6% (inactive)
same,GLP1 secretion stimulation,[4],0.3% (inactive)
same,inhibition of viability,[5],-2.1% (inactive)
same,viability decrease (inhibition),[6],-17.7% (inactive)
same,viability decrease (inhibition),[7],6% (inactive)
same,mean signal,[19],245 (inactive)
same,red/green cell ratio (normalised),[20],1.02 (inactive)
same,normalised cell number,[20]; [21],1.09
same,normalised cell number,[20]; [22],1.12
CN1CCN(C2=Nc3cc(F)ccc3Cc3ccccc32)CC1,insulin secretion stimulation,[1],3.3% (inactive)
same,viability decrease,[2],12.5% (inactive)
same,tube area decrease,[3],13% (inactive)
same,GLP1 secretion stimulation,[4],8% (inactive)
same,inhibition of viability,[5],37.7% (inactive)
same,viability decrease (inhibition),[6],26.9% (inactive)
same,viability decrease (inhibition),[7],-2.4% (inactive)
same,mean signal,[19],248 (inactive)
CC(C)(C)C(O)/C=C/c1ccc2c(c1)OCO2 (centres undefined),insulin secretion stimulation,[1],-1.1% (inactive)
same,viability decrease,[2],-4.45% (inactive)
same,tube area decrease,[3],-6.4% (inactive)
same,GLP1 secretion stimulation,[4],1.9% (inactive)
same,inhibition of viability,[5],11.7% (inactive)
same,viability decrease (inhibition),[6],-0.9% (inactive)
same,viability decrease (inhibition),[7],-1.3% (inactive)
same,mean signal,[19],280 (inactive)
